In PubChem BioAssay AID1159580 (chemical genetic matrix, 2015):
Several values for one entry are separate records, joined by “and”; a condition that tells them apart may be missing. Equal values may be shown once. The whole screen tested about 5,500 compounds, of which about 2,000 (36%) were called active. Another 18% or so got no clear call; they are omitted. No stated cut-off is given here; in the data, active means normalized growth mostly below about 0.91 (no sharp cut-off); inconclusive means no clear call, values can overlap the other calls; inactive means mostly above about 0.92. The list shows a part of the results.

Assay: chemical genetic growth profiling, strain panel (AID 1159580);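 further: tested at 20 µM; growth read once vehicle control cultures reached saturation at 30 °C; 1 = growth at the plate median or of vehicle wells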
Details: S. cerevisiae deletion strains, growth OD

Measured: normalized growth

CCOC(=O)[C@H](CCc1ccccc1)N[C@H]1CCc2ccccc2N(CC(=O)O)C1=O
inactive: locus YAL013W, strain DEP1, stronger effect = lower value 0.989 | locus YAL021C, strain ccr4, stronger effect = lower value 0.961 | locus YAL026C, strain drs2, stronger effect = lower value 0.959 | locus YAL030W, strain snc1, stronger effect = lower value 0.992 | locus YBL061C, strain skt5, stronger effect = lower value 0.988 | locus YBR009C, strain hhf1, stronger effect = lower value 0.973 | locus YBR021W, strain FUR4, stronger effect = lower value 0.978 | locus YBR023C, strain chs3, stronger effect = lower value 0.989 | locus YBR171W, strain sec66, stronger effect = lower value 0.976 | locus YBR229C, strain ROT2, stronger effect = lower value 0.986 | locus YBR231C, strain swc5, stronger effect = lower value 0.96 | locus YBR279W, strain paf1, stronger effect = lower value 0.987 | locus YCL011C, strain gbp2, stronger effect = lower value 0.992 | locus YCL016C, strain dcc1, stronger effect = lower value 0.981 | locus YCL029C, strain bik1, stronger effect = lower value 0.966 | locus YCL061C, strain MRC1, stronger effect = lower value 0.979 | locus YCL069W, strain vba3, stronger effect = lower value 0.99 | locus YCR088W, strain abp1, stronger effect = lower value 0.975 | locus YDL005C, strain med2, stronger effect = lower value 0.972 | locus YDL035C, strain GPR1, stronger effect = lower value 0.998 | locus YDL040C, strain nat1, stronger effect = lower value 0.995 | locus YDL074C, strain BRE1, stronger effect = lower value 0.998 | locus YDL101C, strain DUN1, stronger effect = lower value 0.983 | locus YDL134C, strain PPH21, stronger effect = lower value 0.998 | locus YDL185W, strain tfp1, stronger effect = lower value 0.978 | locus YDL192W, strain arf1, stronger effect = lower value 0.97 | locus YDR001C, strain nth1, stronger effect = lower value 1.01 | locus YDR069C, strain doa4, stronger effect = lower value 0.978 | locus YDR101C, strain arx1, stronger effect = lower value 0.98 | locus YDR137W, strain rgp1, stronger effect = lower value 0.992 | locus YDR150W, strain NUM1, stronger effect = lower value 0.987 | locus YDR159W, strain sac3, stronger effect = lower value 1.01 | locus YDR162C, strain NBP2, stronger effect = lower value 0.987 | locus YDR195W, strain ref2 0.961 | locus YDR297W, strain sur2, stronger effect = lower value 0.99 | locus YDR318W, strain mcm21, stronger effect = lower value 0.977 | locus YDR334W, strain swr1, stronger effect = lower value 0.988 | locus YDR335W, strain msn5, stronger effect = lower value 0.983 | locus YDR388W, stronger effect = lower value 0.976 | locus YDR392W, strain spt3, stronger effect = lower value 0.963 | locus YDR502C, strain sam2, stronger effect = lower value 0.985 | locus YEL003W, strain gim4, stronger effect = lower value 0.992 | locus YEL037C, strain rad23, stronger effect = lower value 0.982 | locus YEL061C, strain CIN8 (second series), stronger effect = lower value 0.986 | locus YEL061C, strain CIN8, stronger effect = lower value 0.989 | locus YER015W, strain faa2, stronger effect = lower value 0.985 | locus YER016W, strain bim1, stronger effect = lower value 0.979 | locus YER110C, stronger effect = lower value 0.979 | locus YER111C, strain swi4, stronger effect = lower value 1 | locus YER155C, strain BEM2 (second series), stronger effect = lower value 0.902 | locus YER155C, strain BEM2, stronger effect = lower value 0.984 | locus YER167W, strain BCK2, stronger effect = lower value 0.984 | locus YFR010W, strain ubp6, stronger effect = lower value 0.982 | locus YGL078C, strain dbp3, stronger effect = lower value 0.977 | locus YGL086W, strain mad1, stronger effect = lower value 0.988 | locus YGL167C, strain pmr1, stronger effect = lower value 0.983 | locus YGL173C, strain kem1, stronger effect = lower value 0.974 | locus YGL227W, strain vid30, stronger effect = lower value 0.965 | locus YGL240W, strain doc1, stronger effect = lower value 0.949 | locus YGL248W, strain PDE1, stronger effect = lower value 0.983 | locus YGL253W, strain hxk2, stronger effect = lower value 0.999 | locus YGR078C, strain PAC10, stronger effect = lower value 1.01 | locus YGR135W, strain pre9, stronger effect = lower value 0.985 | locus YGR229C, strain SMI1, stronger effect = lower value 0.994 | locus YGR252W, strain gcn5, stronger effect = lower value 1.04 | locus YHR013C, strain ard1, stronger effect = lower value 0.977 | locus YHR027C, strain rpn1, stronger effect = lower value 0.992 | locus YHR030C, strain SLT2, stronger effect = lower value 0.981 and 0.964 | locus YHR079C, strain IRE1 (second series), stronger effect = lower value 0.969 | locus YHR079C, strain IRE1, stronger effect = lower value 0.964 | locus YHR094C, strain hxt1, stronger effect = lower value 0.976 | locus YHR129C, strain ARP1, stronger effect = lower value 0.988 | locus YHR142W, strain chs7, stronger effect = lower value 0.986 | locus YHR200W, strain rpn10, stronger effect = lower value 0.979 | locus YIL066C, strain RNR3, stronger effect = lower value 0.985 | locus YIL073C, strain SPO22, stronger effect = lower value 1.01 | locus YIL125W, strain kgd1, stronger effect = lower value 0.978 | locus YIR030C, strain dcg1, stronger effect = lower value 0.968 | locus YJL092W, strain hpr5, stronger effect = lower value 0.988 | locus YJL095W, strain BCK1 (second series), stronger effect = lower value 0.979 | locus YJL095W, strain BCK1, stronger effect = lower value 0.99 and 0.984 | locus YJL115W, strain asf1, stronger effect = lower value 0.969 | locus YJL129C, strain trk1, stronger effect = lower value 0.973 | locus YJL134W, strain LCB3, stronger effect = lower value 0.979 | locus YJL154C, strain vps35, stronger effect = lower value 0.992 | locus YJL164C, strain tpk1, stronger effect = lower value 0.97 | locus YJL166W, strain qcr8, stronger effect = lower value 0.964 | locus YJL168C, strain set2, stronger effect = lower value 0.973 | locus YJL187C, strain SWE1 (second series), stronger effect = lower value 0.986 | locus YJR043C, strain POL32, stronger effect = lower value 0.984 | locus YJR066W, strain TOR1, stronger effect = lower value 0.942
